Test systems include DU-145 prostate; K-562 leukemia; MALME-3M melanoma; MDA-MB-231 breast; RXF 393 renal; SF-268 CNS; SF-295 CNS; SF-539 CNS; UACC-257 melanoma; M14 melanoma.
Assay in all cases: NCI-60 one-dose screen, 48 h (100 = growth as untreated, 0 = no growth, -100 = all killed)
What all share (details): 10 µM

Compounds without any hit were thinned out: in the full panel of roughly 83,000, 20% have a hit.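 Results are percent growth after 48 hours of single-concentration exposure. 100 means growth as in untreated cells, lower positive values show inhibition; negative values down to -100 show cell death.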 Values without a mark were called inactive. Calls of active or inactive are those of the source. Rule for the calls: active = growth percent below 10; inactive = the rest.

In the case of `CN(C)c1ccc2oc(=O)c3ccccc3c2c1`, the growth with DU-145 prostate is 105%; in the test with K-562 leukemia it was 109%; with MALME-3M melanoma, 97.6%; in the test with MDA-MB-231 breast, 77.6%; in the test on RXF 393 renal, 106%; with SF-268 CNS, 100%. Also, the growth in the test with SF-295 CNS was 102%; in the test with SF-539 CNS, 80.4%; with UACC-257 melanoma, 106%.
`CCOC(=O)/C(=C/c1ccc(OC)cc1)N(CC)CC`: the growth is 102% in the test on DU-145 prostate; 102% in the test on K-562 leukemia; 108% in the test with MALME-3M melanoma; 107% with MDA-MB-231 breast; 107% with RXF 393 renal; 100% in the test on SF-268 CNS. Further, the growth was 101% in the test on SF-295 CNS, 108% with SF-539 CNS and 103% in the test with UACC-257 melanoma.
Regarding `O=C(NN=C1CCCCC1)C(=O)NN=C1CCCCC1`, the growth with DU-145 prostate was 121%; with K-562 leukemia it was 81.1%; in the test with MALME-3M melanoma, 127%; in the test on MDA-MB-231 breast, 113%; with RXF 393 renal it was 107%; in the test on SF-268 CNS it was 99.1%. Besides, the growth with SF-295 CNS is 113%; in the test with SF-539 CNS, 101%; in the test on UACC-257 melanoma it was 108%.
As to `C=CCOC(=O)C(=O)OCC=C`, the growth was 112% with DU-145 prostate; 95.1% in the test on K-562 leukemia; 139% in the test with MALME-3M melanoma; 108% in the test on MDA-MB-231 breast; 103% with RXF 393 renal; 103% in the test on SF-268 CNS. For the same molecule, the growth with SF-295 CNS is 154%; in the test with SF-539 CNS, 91.8%; in the test on UACC-257 melanoma, 102%.
On to `CCOc1ccccc1/C=N/Nc1nc2ccccc2o1`, for which the growth is 110% in the test on DU-145 prostate; 95.7% in the test with K-562 leukemia; 97.5% with MALME-3M melanoma; 82.8% with MDA-MB-231 breast; 112% with RXF 393 renal; 108% with SF-268 CNS. In addition, the growth in the test on SF-295 CNS was 108%; with SF-539 CNS, 104%; in the test with UACC-257 melanoma, 113%.
For `COC(=O)c1cccc(Br)c1`, the growth is 111% with DU-145 prostate; 121% in the test with K-562 leukemia; 111% in the test on MALME-3M melanoma; 111% in the test with MDA-MB-231 breast; 146% in the test on RXF 393 renal; 108% in the test with SF-268 CNS. Moreover, the growth with SF-295 CNS was 102%; in the test on SF-539 CNS, 98.7%; with UACC-257 melanoma, 112%; with M14 melanoma, 101%.
Consider `CCC(C#N)(CC)c1ccccc1`, for which the growth in the test with DU-145 prostate is 109%; with K-562 leukemia, 97.1%; with MALME-3M melanoma, 121%; with MDA-MB-231 breast, 97.4%; with RXF 393 renal, 115%; with SF-268 CNS, 99.3%. For the same molecule, the growth is 113% in the test with SF-295 CNS, 113% in the test with SF-539 CNS and 104% with UACC-257 melanoma.
For the molecule `S=C1CCCCCN1`, the growth was 110% in the test with DU-145 prostate; 107% in the test on K-562 leukemia; 107% in the test on MALME-3M melanoma; 111% with MDA-MB-231 breast; 123% in the test on RXF 393 renal; 99.6% with SF-268 CNS. The growth with SF-295 CNS was 102%; in the test with SF-539 CNS, 96.8%; with UACC-257 melanoma it was 97.8%.
For `C[N+](C)(C)C(=O)c1ccccc1`, the growth in the test with DU-145 prostate was 114%; in the test with K-562 leukemia, 117%; with MALME-3M melanoma it was 117%; in the test with MDA-MB-231 breast, 97.5%; with RXF 393 renal it was 114%; with SF-268 CNS, 98.2%. Also, the growth was 114% in the test on SF-295 CNS, 98.9% in the test on SF-539 CNS, 109% with UACC-257 melanoma and 95.2% with M14 melanoma.
In the case of `CC1(C)N=C(N)N=C(N)N1c1ccc(Cl)cc1`, the growth was 55.2% in the test with DU-145 prostate; 20.1% in the test on K-562 leukemia; 63.4% in the test with MALME-3M melanoma; 69% in the test on MDA-MB-231 breast; 71% in the test on RXF 393 renal; 36.6% with SF-268 CNS. In addition, the growth in the test on SF-295 CNS was 4.05% (active); in the test on SF-539 CNS, 22.7%; in the test on UACC-257 melanoma, 64%.
In the case of `CC(C)CCOC(=O)c1ccccc1`, the growth is 108% with DU-145 prostate; 102% in the test on K-562 leukemia; 96.9% in the test on MALME-3M melanoma; 104% in the test on MDA-MB-231 breast; 119% in the test with RXF 393 renal; 102% with SF-268 CNS. For the same molecule, the growth is 100% with SF-295 CNS, 98.8% in the test with SF-539 CNS, 101% in the test with UACC-257 melanoma and 100% with M14 melanoma.
Turning to `CC(=O)c1ccc(C(C)(C)C)cc1`, the growth in the test with DU-145 prostate is 105%; in the test with K-562 leukemia, 103%; in the test on MALME-3M melanoma it was 102%; in the test with MDA-MB-231 breast it was 107%; with RXF 393 renal, 95.2%; in the test with SF-268 CNS, 102%. The growth with SF-295 CNS is 97.6%; with SF-539 CNS, 94.3%; in the test with UACC-257 melanoma it was 97.2%.
In the case of `CNS(=O)(=O)c1ccc(Cl)c(Cl)c1`, the growth in the test on DU-145 prostate was 111%; with K-562 leukemia it was 99.5%; in the test with MALME-3M melanoma, 111%; with MDA-MB-231 breast, 98.2%; in the test on RXF 393 renal it was 99.7%; in the test with SF-268 CNS it was 96.1%. Also, the growth with SF-295 CNS is 101%; in the test with SF-539 CNS, 91.7%; in the test on UACC-257 melanoma it was 124%.
In the case of `CCOC(=O)c1[nH]c(C)c(C(C)=O)c1C`, the growth was 93.7% in the test on DU-145 prostate; 87.3% with K-562 leukemia; 95.7% in the test with MALME-3M melanoma; 96.6% in the test on MDA-MB-231 breast; 97.3% in the test on RXF 393 renal; 93.5% in the test on SF-268 CNS. Besides, the growth is 92.6% with SF-295 CNS, 92.6% in the test with SF-539 CNS and 98.3% with UACC-257 melanoma.
For `COS(=O)(=O)c1ccc(Br)cc1`, the growth in the test with DU-145 prostate is 102%; with K-562 leukemia it was 136%; in the test on MALME-3M melanoma it was 119%; in the test with MDA-MB-231 breast, 92.5%; with RXF 393 renal, 105%; with SF-268 CNS it was 84.9%. Further, the growth in the test on SF-295 CNS was 107%; with SF-539 CNS, 102%; in the test with UACC-257 melanoma it was 93%.
Regarding `CCOC(=O)C(=O)C=P(c1ccccc1)(c1ccccc1)c1ccccc1`, the growth is 103% in the test with DU-145 prostate; 107% with K-562 leukemia; 102% in the test on MALME-3M melanoma; 99.2% in the test with MDA-MB-231 breast; 106% in the test on RXF 393 renal; 97.9% in the test on SF-268 CNS. For the same molecule, the growth was 97.8% with SF-295 CNS, 103% in the test with SF-539 CNS and 111% in the test on UACC-257 melanoma.

The values above are taken from PubChem BioAssay (NCI).
